# Data reported in PubChem BioAssay (NCI).
# The panel holds about 83,000 compounds, 20% with a hit somewhere; the sample as a whole holds those more often.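 Single-concentration screen, 48 h exposure, 96-well plates. Endpoint: percent growth. Below 10 = active.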 A number with no mark means an inactive call. The source made the active and inactive calls.
# System: SK-MEL-5 melanoma
# Test: NCI-60 one-dose screen, 48 h (100 = growth as untreated, 0 = no growth, -100 = all killed)
# Settings: 10 µM unless noted
# Protocol: Growth inhibition of the SK-MEL-5 human tumor cell line is measured as a screen for anti-cancer activity. Cells are grown in 96 well plates and exposed to the test compound for 48 hours. Compounds are tested at a single concentration, which is 10^-5 M for most compounds. The reported endpoint is percent growth (GI% or GIPRCNT), where numbers from 0 - 100% represent growth inhibition, and numbers from -100% - 0 represent cell death. For example, a value of 40 represents 60% growth inhibition. A value of 0 means no net growth occurred over the course of the experiment. A value of -40 indicates 40% of cells at the beginning of the experiment died by the end of the experiment. A value of -100 means all cells are dead at the end of the experiment.
# NCI-60 Human Tumor Cell Lines Screen was performed using the standard one-dose NCI protocol, which is described in more detail at https://dtp.cancer.gov/discovery_development/nci-60/default.htm.
# Compounds with GIPRCNT values below 10 were considered active. Activity score was based on GIPRCNT using the following formula: […]
# Score is 0 for GIPRCNT values of 100 or above, 50 for GIPRCNT values of 0, and 100 for GIPRCNT values of -100.
row,SMILES,growth
1,O=C(CN1CCN(c2cc3c(cc2F)c(=O)c(C(=O)O)cn3C2CC2)CC1)Nc1ccc(C(=O)/C=C/c2ccccc2)cc1,13.6%
2,CCCCCCc1nc2c(c(C)nn2-c2ccccc2)c2c1CCCCC2,94.3%
3,COC(=O)CCCCN=Cc1c(O)c(O)c(C(C)C)c2cc(C)c(-c3c(C)cc4c(C(C)C)c(O)c(O)c(C=NCCCCC(=O)OC)c4c3O)c(O)c12,28.6%
4,Cc1cc(C)c2c(=O)[nH]c(SCC(=O)Nc3cccc(S(=O)(=O)N(C)C)c3)nc2n1,113%
5,CN(C)C1CCC(NC2=CC(=O)C=CC2=O)CC1 (stereo not given),106%
6,Cc1ccc2c(c1)ncn2-c1ncnc2c1CC(C)c1ccccc1N2C (stereo not given),-49.2% (active)
7,CCN1C(=O)N(CC)C2C1NN=c1s/c(=C\c3ccccn3)c(=O)n12 (stereo not given),5.18% (active)
8,NC(=O)c1ccc2c(c1)OCO2,99.2%
9,CCCCCCC[C@@H](O)CC(=O)N[C@H](CCCCN)C(=O)N[C@H](Cc1c[nH]c2ccccc12)C(=O)NC(CCCCN)C(=O)N[C@H](CC(C)C)C(=O)N[C@H](Cc1ccccc1)C(=O)N[C@H](CCCCN)C(=O)N[C@H](CCCCN)C(=O)N[C@H](CC(C)C)C(=O)N1CCCC1C(=O)N[C@H](CCCCN)C(=O)N[C@H](Cc1ccccc1)C(=O)N[C@H](CC(C)C)C(=O)N[C@H](Cc1c[nH]cn1)C(=O)N[C@H](CC(C)C)C(=O)N[C@H](C)C(=O)N[C@H](CCCCN)C(=O)N[C@H](CCCCN)C(=O)N[C@H](Cc1ccccc1)C(=O)O (stereo not given in full),-25.7% (active)
10,COc1ccc(C(=O)c2cc(OC)c(OC)c(OC)c2)cc1/C=C/C(=O)c1ccc2c(c1)OCO2,8.97% (active)
11,O=C1NC(Cc2c[nH]c3ccccc23)C(=O)N1Cc1ccc(Cl)cc1 (stereo not given),95%
12,CC(=O)Nc1nc(C(=O)N2N=C(C)/C(=C/c3ccc(Cl)cc3)C2=O)cs1,104%
13,O=S(=O)(NCCNc1cc(-c2cn(-c3ccccc3)nc2-c2ccccc2)ccn1)c1ccc(F)cc1,68.9%
14,Cc1ccc(S(=O)(=O)OCC(=O)Nc2ccc(C(=O)O)c(O)c2)cc1,96.3%
15,COc1c(NC[C@H]2OC(O)[C@H](O)[C@@H](O)[C@@H]2O)c(=O)c1=O (stereo not given in full),100%
16,COc1cc(CNC(=O)CSc2nc3ccccc3c(=O)n2Cc2cc(OC)c(OC)c(OC)c2)cc(OC)c1OC,93.7%
17,CCCCCCCCCCCCCCCCC(Br)C(=O)O (stereo not given),103%
18,Cc1sc(N=Nc2ccc(N(C)C)cc2)[n+]([O-])c1C,99%
19,CCn1cc(C(=O)O)c(=O)c2cc(F)c(N3CCN(S(=O)(=O)c4ccc(Cl)cc4Cl)CC3)cc21,-55% (active)
20,CS(=O)(=O)N(c1cc(-c2ccc3ncnc(Nc4cccc(Cl)c4)c3c2)cnc1Cl)S(C)(=O)=O,-60.7% (active)

row,SMILES,growth
1,COC1=CC(c2ccc[nH]2)=N/C1=C\c1[nH]c(C)c(C(=O)CCCCC(=O)Oc2ccc3c(c2)CCC2C3CC[C@]3(C)[C@@H](O)CC[C@@H]23)c1C (stereo not given in full),47.8%
2,CCCCCCCC/C=C\CCCCCCCCOc1ccccc1CCOP(=O)(O)OCC[N+](C)(C)C,69.5%
3,COc1ccc(OC)c(/C=C2\Oc3cc(OCCN4CCCC4)ccc3C2=O)c1,89.2%
4,O=S(=O)(NCCCNc1nccc(-c2c(-c3ccc(F)c(O)c3)nc3sccn23)n1)c1ccc(Cl)cc1,47.2%
5,COc1ccc(C(=O)/C=C/c2cccc([N+](=O)[O-])c2)c(OC)c1,41.4%
6,COc1ccc(Cn2cc(COc3cc(/C=C/C(=O)c4cc(OC)c(OC)c(OC)c4)ccc3OC)nn2)cc1,80.2%
7,Cc1ccc2c(c1)C(C)Cc1c(N(C)C)ncnc1N2C (stereo not given),15%
8,CC(C)CCN(CCCNc1c2c(nc3ccccc13)CCCC2)CCC(C)C,83.1%
9,CC/C=C\C[C@H]1C/C=C2/C(=O)C(Cl)=C[C@@H]2C/C=C\CCCC(=O)O1,-62.6% (active)
10,C=C1C(=O)O[C@H]2[C@H](O)[C@@H](C)CCC/C(C)=C/CC[C@@]3(C)O[C@@H]3C[C@@H]12,91.5%
11,COC(=O)c1ccc(C)cc1,103%
12,O=C(NCCc1c[nH]c2ccccc12)C1Cc2ccccc2CN1C(=O)c1ccco1 (stereo not given),95.6%
13,COc1cc(C2CC(c3c(C)[n+]([O-])c4ccccc4[n+]3[O-])=NN2)cc(OC)c1OC (stereo not given),96%
14,Nc1cccc2c1CN(C1CCC(=O)NC1=O)C2=O (stereo not given),103%
15,CSc1ccccc1C#C/C=C\C#Cc1ccccc1N1CCCCC1=O,101%
16,Clc1nc(Cl)c2ncn(C/C=C/Cn3cnc4c(Cl)nc(Cl)nc43)c2n1,68.7%
17,CC(Cc1nnc(SCC(=O)Nc2ccc(I)cc2)n1N)c1ccccc1 (stereo not given),94.3%
18,Cc1cc(C)c(NC(=O)c2sc3nc4c(cc3c2N)CN(Cc2ccccc2)CC4)c(C)c1,26.1%
19,O=C(CCCn1c2c(sc3ccccc32)c(=O)n2nnc(-c3ccccc3)c12)NCCc1cnc[nH]1,-67.1% (active)
20,COc1ccccc1CNCCCN1C(=O)c2ccc3c4c(ccc(c24)C1=O)C(=O)N(CCCNCCCCNCCCCN)C3=O,-85% (active)
